Among the data in PubChem BioAssay (NCI) are growth values, retold here.

What all share (experiment): NCI-60 one-dose screen, 48 h (100 = growth as untreated, 0 = no growth, -100 = all killed)
Experiment [1] relates to SK-MEL-2 melanoma. As to conditions: 10 µM unless noted.
Experiment [2] concerns EKVX NSCLC. As to conditions: 10 µM unless noted.
Experiment [3] concerns SN12C renal. As to conditions: 10 µM unless noted.
The test system of experiment [4] is UO-31 renal. To be noted: 10 µM unless noted.
Experiment [5] concerns TK-10 renal. As to conditions: 10 µM unless noted.
The subject of experiment [6] is ACHN renal. To be noted: 10 µM unless noted.
The test system of experiment [7] is A498 renal. To be noted: 10 µM.
For experiment [8], the system named is HL-60(TB) leukemia. As to conditions: 10 µM unless noted.
The test system of experiment [9] is CCRF-CEM leukemia. To be noted: 10 µM unless noted.

SMILES strings stand for the structures. Compounds without any hit were thinned out: in the full panel of roughly 83,000, 20% have a hit.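 Negative percent growth values reflect cell death: -40 means 40% of the cells present at the start died, and -100 means all died.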 A number with no mark means an inactive call. Calls of active or inactive are those of the source. The calls were made as follows: active = growth percent below 10; inactive = the rest.

Take `O=[N+]([O-])c1cc(I)cc([N+](=O)[O-])c1`: the growth in experiment [1] is 96.8%; in [2] it was 99.9%; in experiment [3], 103%; in experiment [4] it was 108%; in experiment [5], 117%; in [6], 121%. The growth in [7] was 111%; in experiment [8] it was 125%; in experiment [9], 100%.
Consider `COC(=O)[C@@H](C)C[C@H](Cc1ccccc1)NC(=O)c1nc([C@@H](C[C@H](C(C)C)N(C)C(=O)[C@@H](NC(=O)[C@H]2CCCN2C)C(C)C)OC(C)=O)sc1C`, for which the growth in experiment [1] is 36.6%; in experiment [2] it was 45.4%; in [3], 31%; in experiment [4], 43.9%; in experiment [5] it was 13.6%; in [6] it was 19.6%. Besides, the growth in experiment [7] is -2.29% (active); in experiment [8] it was -33.5% (active); in [9], 10.3%.
Consider `CCOC(=O)[C@@H](C)C[C@H](Cc1ccccc1)NC(=O)c1csc([C@@H](C[C@H](C(C)C)N(C)C(=O)[C@@H](NC(=O)[C@H]2CCCCN2C)C(C)(C)C)OC(C)=O)n1`, for which the growth was 1.39% (active) in experiment [1]; 31.5% in experiment [2]; 13.3% in experiment [3]; 20.6% in experiment [4]; 49.2% in experiment [5]; 17.1% in [6]. The growth in experiment [7] is -11.4% (active); in [8] it was -33.2% (active); in experiment [9] it was 1.8% (active).
Consider `CC[C@H](C)[C@H](NC(=O)[C@H]1CCCCN1C)C(=O)N(C)[C@H](CC(=O)c1nc(C(=O)N[C@@H](Cc2ccccc2)C[C@H](C)C(=O)O)cs1)C(C)C`, for which the growth in [1] is 37.8%; in [2], 91.5%; in experiment [3], 83.8%; in experiment [4] it was 88.6%; in experiment [5] it was 97.2%; in experiment [6], 109%. Further, the growth was 73.4% in [7], -7.69% (active) in experiment [8] and 21.2% in experiment [9].
Regarding `COc1cc2c(=O)n(C3CCCCCCC3)c3c4cc[nH]c4ncc3c2cc1OC`, the growth was 78.7% in experiment [1]; 71.6% in experiment [2]; 49.8% in experiment [3]; 22.5% in experiment [4]; 30.8% in [5]; 40.9% in experiment [6]. Further, the growth was 4.93% (active) in [7], 57.6% in experiment [8] and 44.9% in [9].
Consider `CC1(C)N=C(N)N=C(N)N1c1cccc(CCCCc2ccc(Cl)c(S(=O)(=O)F)c2)c1`, for which the growth is 52.3% in experiment [1]; 51.5% in experiment [2]; 30.5% in [3]; 92.4% in experiment [4]; 55.5% in experiment [5]; 87.5% in [6]. Moreover, the growth in experiment [7] is 86.1%; in [8], 18.8%; in experiment [9], 28.1%.
Take `CCCCN1CCCC[C@@H]1C(=O)N[C@H](C(=O)N(C)[C@H](CCc1nc(C(=O)N[C@@H](Cc2ccccc2)C[C@H](C)C(=O)OC)cs1)C(C)C)[C@@H](C)CC`: the growth in [1] was 24.8%; in experiment [2], 61.2%; in experiment [3], 77.6%; in [4], 48%; in [5], 69.2%; in [6] it was 52.2%. The growth in experiment [7] is 32.9%; in experiment [8] it was 27.5%; in experiment [9], 61.6%.
With `Cc1cc(-c2nc3cc(F)ccc3[se]2)cc(F)c1N`, the growth in experiment [1] is 101%; in experiment [2] it was 66.4%; in experiment [3] it was 95.5%; in experiment [4] it was 55.8%; in experiment [5], 57.6%; in experiment [6], 79%. For the same compound, the growth in [7] is 74.8%; in [8] it was 87.2%; in experiment [9], 85.2%.
For `Cn1cc(-c2csc(-c3cn(CCN4CCOCC4)c4ccc(F)cc34)n2)c2cccnc21`, the growth in [1] was 15.8%; in [2] it was 37.5%; in [3] it was 61.4%; in experiment [4], 11%; in [5], 55.7%; in experiment [6], 17.7%. The growth in experiment [7] was 68.1%; in experiment [9], 12.4%.
Regarding `COc1cc2c(cc1OCCCCCn1c(-c3ccco3)nc3ccccc31)N=C[C@@H]1CCCN1C2=O`, the growth in experiment [1] was -43.9% (active); in [2], 22.7%; in experiment [3] it was 15.8%; in experiment [4], -23.9% (active); in experiment [5], -1.37% (active); in experiment [6] it was 10.2%. Further, the growth in experiment [7] was -39.6% (active); in experiment [8] it was -27.4% (active); in [9] it was 29.8%.
`Nc1c(F)cc(-c2nc3cc(F)ccc3[se]2)cc1F`: the growth in experiment [1] was 107%; in [2], 47.6%; in experiment [3], 85.9%; in experiment [4], 60.2%; in experiment [5] it was 27.7%; in experiment [6], 68.7%. Further, the growth in experiment [7] was 38.9%; in experiment [8] it was 83.5%; in experiment [9] it was 88.7%.
As to `CC1=C(CCCOC(=O)CN)C2=C(C)C3(CC3)[C@@](C)(O)C(=O)C2=C1`, the growth in [1] is 102%; in experiment [2] it was 95.8%; in [3], 81.3%; in experiment [4], 73.3%; in [5], 102%; in [6], 97.4%. Also, the growth in experiment [7] is 94.7%; in experiment [8] it was 75.2%; in experiment [9], 81.1%.
`CCCC[C@H](NC(=O)[C@H]1CCCCN1C)C(=O)N(C)[C@H](C[C@@H](OC(C)=O)c1nc(C(=O)N[C@@H](Cc2ccccc2)C[C@H](C)C(=O)OCC)cs1)C(C)C`: the growth in experiment [1] is 11.8%; in experiment [2], 47.8%; in experiment [3], 23.9%; in [4] it was 31.9%; in experiment [5], -7.07% (active); in experiment [6], 13.5%. Further, the growth is -11.9% (active) in [7], -25.7% (active) in experiment [8] and 8.81% (active) in [9].
